The labels stand for the following.
B1: chr6:117881578:117881579:-_ENSG00000047932_ENST00000052569|hu_hu|motif|central (ssRNA)
RNA: GGGAGUUCUACAGUCCGACGAUCUUUAAUGUAGAAGAUGCCAUCUUUAUUUACAGGCUAAUAAAAAAAUAUUAAACUCAACGGGAUAUAAUACAUUAUCAUAAAUGCAAUAGAUUUGAGGCCAACCAUAAGUGUAAGACUGGACAACAGAGGAUUGAGCAUCA
B2: chr3:144353948:144353949:-_ENSMUSG00000037062_ENSMUST00000163279|mus_hu|FALSE|FALSE (ssRNA)
RNA: GGGAGUUCUACAGUCCGACGAUCACCAAACAACUCUGAAAAUAACCCAUCAAAACAUAAUAUUAAAAUCAUUUGAUUUCUGUUGGAAAACCAGGUAAACAUAGUUUAAAUGCGUUUUUGUCUAUGAAAGCAUUCAGAAAAUUCCAACAGAGGAUUGAGCAUCA
B3: chr7:134094464:134094465:+_ENSMUSG00000030683_ENSMUST00000106335|mus_hu|FALSE|FALSE (ssRNA)
RNA: GGGAGUUCUACAGUCCGACGAUCCUCCGUCUCCGUUUAUCUUUCCCUUUAAUUGUUUUUUUUUUUUUUUUUUUUUUCCUCGUAGGAGUCAGCAAAGAAAGACAAUUUCUCUGCCCCUUGGGAUGGAGGGGCAGAAUUGGGCUACAACAGAGGAUUGAGCAUCA
B4: chr19:3980662:3980663:-_ENSG00000167658_ENST00000309311|hu_mus|FALSE|FALSE (ssRNA)
RNA: GGGAGUUCUACAGUCCGACGAUCGAACACUCUACCAAAGGCAUAGAAGCGGCCUUUGUCAGAGGUUGGCACCAUCUUGGAAAUGUACAUCAUAAGUGGGCCUUUGGGGUCGCAGCUCUUAAUACCCAUGGCGGCCUCAUCGUCCAACAGAGGAUUGAGCAUCA
B5: chr16:45382771:45382772:-_ENSMUSG00000022661_ENSMUST00000163230|mus_mus|motif|central (ssRNA)
RNA: GGGAGUUCUACAGUCCGACGAUCGAGAGUGUUAUUGUGGGCCCAAUGGAUAGGGAGAGCAUGCUUUUGUAAAGAUGUGAACGGCUCACUAAGACUAACAAUAUUGCCUAAGUGCUAUAAAAAUAAGUUAAAUGGACACAUUACCAACAGAGGAUUGAGCAUCA
B6: chr6:44218825:44218826:+_ENSG00000096384_ENST00000371646|hu_hu|FALSE|FALSE (ssRNA)
RNA: GGGAGUUCUACAGUCCGACGAUCGUUGUUCUUUUUCUUCUUGUUCUCAAAAAGGUCAAAGGGAGCCCGACGAGGAAUAAAUAGCAAUGCCCUGAAUUCCAACUGACCUUCUACAGAAAAGUGCUUGACUGCCAAGUGGUCUUCCAACAGAGGAUUGAGCAUCA
B7: chr10:115881139:115881140:-_ENSG00000165813_ENST00000369287|hu_hu|motif|central (ssRNA)
RNA: GGGAGUUCUACAGUCCGACGAUCAUAAAAAUAUUUUCACCAGGGUAGCAUAUAUAACAACAUUUACAUUAUUAAGGAUUCGGUUUUUUUCUUUUACUGAUAAAUCUUGGUUUAAAUUUGCAUGUAACAAUUUUUAGAAAAUAACAACAGAGGAUUGAGCAUCA
B8: chr4:62795864:62795865:+_ENSMUSG00000028358_ENSMUST00000107415|mus_hu|motif|central (ssRNA)
RNA: GGGAGUUCUACAGUCCGACGAUCCAGAGUCUAAAUCAAAUCUGAAGAAACAAAAUGAACCCCCAAACAAGGUAAAAAUUGCGGAAAUGUUAGGGAGAGAAAUUAUUAGGGAGUGGAGACAGUAUCUAUACUUCUCUGAAAAAUCAACAGAGGAUUGAGCAUCA
B9: chr1:44133529:44133530:+_ENSG00000066135_ENST00000372396|hu_hu|FALSE|FALSE (ssRNA)
RNA: GGGAGUUCUACAGUCCGACGAUCAAACUCAGCUGCUUCUGGCGUGGGCAGAGUAUGGUCAAUAACUGUGUUGUCCUUCCCAGCUUUCCAAAGUUUGUACCUUUCUGGCUGGAACUUUCUCACAAACACAUCCAUGGAGAUCUUCAACAGAGGAUUGAGCAUCA
B10: chr7:149068622:149068623:-_ENSMUSG00000025139_ENSMUST00000001950|mus_hu|mus_mus_mus_hu_False|28_108 (ssRNA)
RNA: GGGAGUUCUACAGUCCGACGAUCGUGCAGGUACUGAGUGUGGCUUGUGGUCUGUCCUGGGUUAGAGUUGUUAAUAUCACGGAACAUACCAUCUAGAACGUUCCAGUCUGCCUGACUACCUUCAUUCCCAAUGGAGAAGAAAUCCAACAGAGGAUUGAGCAUCA
B11: chr12:111867003:111867004:+_ENSMUSG00000018707_ENSMUST00000018851|mus_hu|FALSE|FALSE (ssRNA)
RNA: GGGAGUUCUACAGUCCGACGAUCCACCAGCAUAUUUAUCUUCAUGUAACCUUUCAGAAGCCUCUGAACAAACUCAUAGGACGCAUACUGUCGCAACCGGGCAGGGAAGCUUUUCAGCUGGUUCAGGAGGGCAUCCAAAUUUUGCAACAGAGGAUUGAGCAUCA
B12: chr18:32579733:32579734:+_ENSMUSG00000024381_ENSMUST00000025239|mus_mus|motif|central (ssRNA)
RNA: GGGAGUUCUACAGUCCGACGAUCUUUAUGGAAGUUUUCCUCCAGACCCGCGAUGCUCUGGAACGUGUUGACAUAGAAACCGGCACGGCUGUUCCACAGGGAUGGCAGCUCCUCCUGCAGAUCCACGUUCAUCUCCUCGAACACCAACAGAGGAUUGAGCAUCA
B13: chr8:27055589:27055590:-_ENSMUSG00000037260_ENSMUST00000037609|mus_hu|FALSE|FALSE (ssRNA)
RNA: GGGAGUUCUACAGUCCGACGAUCUUCCCUUUAACAAAGGCUGCUUCAGUCCUCCCUGCAGGCCUACUAGAGUCUUCCAGCAGCACAUCUCAGUGGGAGCCAUCAGAUUUUCCAAAAAAUCUUCUUUCUAUAGAGGAUGUAGGCCAACAGAGGAUUGAGCAUCA
B14: chr16:94690093:94690094:+_ENSMUSG00000040785_ENSMUST00000117648|mus_hu|mus_mus_mus_hu_True|28_38 (ssRNA)
RNA: GGGAGUUCUACAGUCCGACGAUCGGGCUGGGAUGACGGACACACAGCCUCGAUUCCAGGGGGAAAAAGUCUUAGUCGAUACUAAUUAAAAAGUGUUUUUAUAAUUGAUUACCAAAAUUACAUCUAUAAAAGAUGAAAAGCAAACAACAGAGGAUUGAGCAUCA
B15: chr12:16048344:16048345:+_ENSG00000023734_ENST00000419869|hu_hu|hu_hu_hu_mus_True|18_18 (ssRNA)
RNA: GGGAGUUCUACAGUCCGACGAUCAGAUCGUCCAUAAGUAAUAACCAAAAUCUCUCCUUCAGGAAUAUACUCCAUGCUGCUAACAGACAUAUUAAAAUUCAGAGAUUUCACUUCUGUCAUAGUAGCAUGAUCCCAGAGCCGAACCAACAGAGGAUUGAGCAUCA
B16: chr5:134191040:134191041:+_ENSG00000181904_ENST00000394976|hu_hu|motif|central (ssRNA)
RNA: GGGAGUUCUACAGUCCGACGAUCAAAAGCAGCAGUGCCACAGCCAUAACCAAGAUCGGCAAGACGGGAUAGAGCUUUAAUGCGGCCUGGAGGUCUGCCUGGGCUGACUUUGUAUCCCGCAGCUUUAGUUGUCCCCAAAGGUCUCAACAGAGGAUUGAGCAUCA
B17: chr9:74905015:74905016:+_ENSMUSG00000007656_ENSMUST00000169492|mus_hu|FALSE|FALSE (ssRNA)
RNA: GGGAGUUCUACAGUCCGACGAUCUGUGUUUGAAAUAUGUGACCUUUCUUCUAACUUGUGGUCUUAAACUUCUGUUUUACAAAAUCCAAAAGGUAAAUACAGAAGAAAUCAAUACAAUAGAGAUUAUAUUAAAUAAGAGUAACACAACAGAGGAUUGAGCAUCA
B18: chr22:32879901:32879902:+_ENSG00000100225_ENST00000397426|hu_mus|hu_hu_hu_mus_False|8_18 (ssRNA)
RNA: GGGAGUUCUACAGUCCGACGAUCCUCUUCCAUACUCAUGGCAUCCUGAAUUGACUCAGCUUCAACAUUUUGACUAGGCCCUUCCAUACUGUCAUCAGUCCAGGCAUCAAAUGGGGUUGCCUGUCCUUGGAAUGAAUCAGUCCCCAACAGAGGAUUGAGCAUCA
B19: chr6:50805741:50805742:+_ENSG00000008196_ENST00000393655|hu_hu|FALSE|FALSE (ssRNA)
RNA: GGGAGUUCUACAGUCCGACGAUCCAGGGAGGUGAGUAACGUGACAUUUGCUGCUUUGCGCCUGCCCGCGGGUAAAUUCAAACCGAUUUUUUCUAGCCUUUCUCGCAAAGAUCUCCCCCCAUUUUUCGAUUUGGCUCUUCUGAGCAACAGAGGAUUGAGCAUCA
B20: chr7:99593380:99593381:+_ENSMUSG00000052572_ENSMUST00000098308|mus_hu|FALSE|FALSE (ssRNA)
RNA: GGGAGUUCUACAGUCCGACGAUCGGUGAGGAGGCUCUCAUCUCAUCUCUUGGGCAGAAAGCCCGUCAGAGGUUCAUCCCUACACCUGGCACUUUGAGCAAACCAAAGCCUUCCUUCAUACUGCAAUGUCUUUUCUGUCCCACCCAACAGAGGAUUGAGCAUCA
B21: 73047273_73096420_338_5pUTR_ENSG00000163605_ENST00000295862|human|control|control (ssRNA)
RNA: GGGAGUUCUACAGUCCGACGAUCGGCUCAGGAGCUGAAGUUCUGAAAUCAUCCAUCACUUUCUCCAGUUUGAAAAUAAAAUAGCCUUUAAAUUGGGACCACUGAAUCAUUGUUUCUCCAGUCUUGGCUACAUGACAAAGAAACCAACAGAGGAUUGAGCAUCA
B22: chr3:179287964:179287965:+_ENSG00000136518_ENST00000429709|hu_hu|hu_hu_hu_mus_True|28_38 (ssRNA)
RNA: GGGAGUUCUACAGUCCGACGAUCCUUGAGUGGUGAGAUGGCCUCCAUGUUCUCCCUGGGCACGCGGAGGGCAUUGGUGUCUAUGUAGUAGGUGGGCCCGCCUUGUUUGCCUUUAUCACCAUCAAUCUCCAUCAUUGUACUUCCCAACAGAGGAUUGAGCAUCA

The full ranking holds about 24,000 sequences; the median of “enrichment r” is about 0.99, and the highest 2% start at about 3.7. Not all results are given here.

This assay addresses T1, UNK ZnF1-3 (human, UniProt Q9C0B0 31-174).
T1 sequence: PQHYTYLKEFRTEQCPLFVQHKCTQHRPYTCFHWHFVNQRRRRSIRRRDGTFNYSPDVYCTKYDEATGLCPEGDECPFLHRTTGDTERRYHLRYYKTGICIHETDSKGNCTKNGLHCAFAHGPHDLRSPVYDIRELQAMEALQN
In words: nsRBNS (natural sequence RNA bind-n-seq); RBNS binding buffer (assumed for nsRBNS): 25 mM Tris pH 7.5, 150 mM KCl, 3 mM MgCl2, 0.01% Triton X-100, 500 ug/ml BSA, 20 U/ml SUPERase-In, 4 C; UNK is unkempt and MSI1 is Musashi-1; names of the RNAs are library labels; protein concentration not given here; high values mean tight binding.
Molecule B1 gave a binding signal of 1.5 enrichment R.
For B2 the value was 0.744 enrichment R; for B3, 1.16 enrichment R; for B4, 1.18 enrichment R.
With B5, the binding signal came to 2.47 enrichment R.
Next, B6: 0.931 enrichment R; B7: 2.85 enrichment R; B8: 1.32 enrichment R.
On to B9, for which the binding signal was 0.628 enrichment R.
Take B10: the binding signal amounted to 0.859 enrichment R.
Next, B11: 1.13 enrichment R; B12: 0.625 enrichment R.
Consider B13, for which the binding signal worked out at 1.28 enrichment R.
For B14 the value was 1.26 enrichment R; for B15, 0.977 enrichment R.
Next, B16: 1.39 enrichment R.
For B17 the value was 2.28 enrichment R; for B18, 1 enrichment R; for B19, 1.13 enrichment R.
B20: the binding signal amounted to 1.29 enrichment R.
Consider B21, for which the binding signal amounted to 1.25 enrichment R.
B22 returned a binding signal of 0.581 enrichment R.

The values above are taken from PMC12136788.
